Measured values published in PubChem BioAssay (NCI).
Compounds without any hit were thinned out: in the full panel of roughly 83,000, 20% have a hit.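 Treatment: one concentration, 48 hours, 96-well format. Scoring: percent growth, with anything below 10 considered active.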 Unmarked numbers belong to inactive results. Activity calls are given as the source filed them.

Tests used:
Assay in all cases: NCI-60 one-dose screen, 48 h (100 = growth as untreated, 0 = no growth, -100 = all killed)
Conditions in all cases: 10 µM
NCI-H23 lung = system: NCI-H23 lung
NCI-H226 lung = system: NCI-H226 lung
HOP-62 NSCLC = system: HOP-62 NSCLC
NCI-H460 lung = system: NCI-H460 lung
HOP-92 NSCLC = system: HOP-92 NSCLC
NCI-H522 lung = system: NCI-H522 lung
COLO 205 colon = system: COLO 205 colon
DU-145 prostate = system: DU-145 prostate
K-562 leukemia = system: K-562 leukemia
MDA-MB-231 breast = system: MDA-MB-231 breast
SF-268 CNS = system: SF-268 CNS
SF-295 CNS = system: SF-295 CNS
SF-539 CNS = system: SF-539 CNS
UACC-257 melanoma = system: UACC-257 melanoma
M14 melanoma = system: M14 melanoma
786-0 renal = system: 786-0 renal
MALME-3M melanoma = system: MALME-3M melanoma
RXF 393 renal = system: RXF 393 renal
A549/ATCC NSCLC = system: A549/ATCC NSCLC

| Structure (SMILES) | growth (NCI-H23 lung) | growth (NCI-H226 lung) | growth (HOP-62 NSCLC) | growth (NCI-H460 lung) | growth (HOP-92 NSCLC) | growth (NCI-H522 lung) | growth (COLO 205 colon) | growth (DU-145 prostate) | growth (K-562 leukemia) | growth (MDA-MB-231 breast) | growth (SF-268 CNS) | growth (SF-295 CNS) | growth (SF-539 CNS) | growth (UACC-257 melanoma) | growth (M14 melanoma) | growth (786-0 renal) | growth (MALME-3M melanoma) | growth (RXF 393 renal) | growth (A549/ATCC NSCLC) [%] |
| --- | --- | --- | --- | --- | --- | --- | --- | --- | --- | --- | --- | --- | --- | --- | --- | --- | --- | --- | --- |
| COc1ccccc1N1CCCSC1=Nc1ccccc1 | 104% | 107% | -5.39% (active) | 99.7% | 68.4% | 71.9% | 104% | 99.7% | 78.4% | 101% | 99% | 80.2% | 98.9% | 43.7% | 63.3% | – | – | – | – |
| O=C(N/N=C/c1ccc([N+](=O)[O-])cc1)c1ccccc1Nc1cccc(C(F)(F)F)c1 | 91.2% | 95.2% | 89.4% | 115% | 61% | 88.8% | 131% | – | 107% | 80.5% | 98.4% | 105% | 60.7% | 95.5% | 86.4% | 73% | – | – | – |
| C(=N\Nc1ncnc2sc3c(c12)CCNC3)/c1cccc2ccccc12 | 98.9% | 97.1% | 79.9% | 62.8% | 93.4% | 97% | 63.5% | 100% | 2.84% (active) | 66% | 97.5% | 104% | 85.8% | 104% | 95% | 59.5% | 92.6% | 85% | – |
| CC(C)(O)CCl | 109% | 96.7% | 107% | 102% | 114% | – | 126% | 109% | 106% | 99.8% | 111% | 97.9% | 99.8% | 91.9% | 108% | 114% | 116% | 117% | 98.4 |
| CC(=O)Nc1ccc(CC[C@H]2CCC/C=C/[C@@H]3C[C@H](O)C[C@H]3[C@H](O)/C=C/C(=O)O2)cc1 | -19% (active) | 10.1% | 15.7% | 13.3% | -15% (active) | -39.3% (active) | – | 22.9% | 15.3% | -88.4% (active) | 13.8% | 16.9% | 25.3% | -3.78% (active) | 9.87% (active) | – | -7.38% (active) | -32.1% (active) | – |
| COc1cc(/C=C/c2cc(/C=C/c3ccc(O)c(OC)c3)n(C(=O)Nc3ccc(C)cc3)n2)ccc1O | -10.4% (active) | -0.891% (active) | 11.6% | 10.1% | -15.4% (active) | -19.3% (active) | -25.8% (active) | 2.02% (active) | 2.29% (active) | 19.9% | -11.5% (active) | 0.531% (active) | 5.95% (active) | 4.8% (active) | 2.3% (active) | -1.18% (active) | 17.3% | -47.5% (active) | – |
| CN(C)CCOc1ccccc1NC1=C(Cl)C(=O)C(Nc2ccccc2OCCN(C)C)=C(Cl)C1=O | 64.1% | 93.9% | 110% | 99.2% | 59.9% | -53.3% (active) | -62% (active) | 84.7% | -12.6% (active) | 53.1% | 86% | 103% | 101% | 85.2% | 92.9% | 74.8% | 64.7% | 68.5% | – |
| CCCCN(CCCC)C(=O)[C@H](CC)[C@@H]1CC[C@@H](C)[C@@H]([C@H](C)[C@@H](O)[C@@H](C)C(=O)[C@H](CC)C2O[C@]3(C=C[C@@H](O)[C@]4(CC[C@@](C)([C@H]5CC[C@](O)(CC)[C@H](C)O5)O4)O3)[C@H](C)C[C@@H]2C)O1 (stereo partly drawn) | -11.8% (active) | -2.42% (active) | 7.81% (active) | -4.44% (active) | -25.6% (active) | -18.4% (active) | -77.6% (active) | 35.4% | 14.1% | -25.3% (active) | 19.6% | -10.4% (active) | 16.9% | 0.418% (active) | 14.2% | 17.4% | -15.8% (active) | -3.81% (active) | – |
| CN(C)CCOc1cccc(NC2=C(Cl)C(=O)C(Nc3cccc(OCCN(C)C)c3)=C(Cl)C2=O)c1 | -59.5% (active) | -74.6% (active) | -82.9% (active) | 55.4% | -70.1% (active) | -91.3% (active) | – | -100% (active) | -30.7% (active) | -75.2% (active) | -50% (active) | 66.5% | -86.4% (active) | -97.3% (active) | -74% (active) | -86.4% (active) | -74.8% (active) | -76.5% (active) | 57.9 |
| CCN(CC)CCN1c2nc3ccccc3cc2Sc2cc3ccccc3nc21 | -5.59% (active) | -10.6% (active) | 12.8% | -95.2% (active) | -12.9% (active) | -69.4% (active) | -73.9% (active) | – | -69.1% (active) | -0.0354% (active) | 12.2% | -49.2% (active) | -100% (active) | 8.34% (active) | -65% (active) | -40% (active) | – | – | – |
| O=C(Nc1ccc(F)cc1)c1cc2ccccc2cc1O | 61.8% | 74.2% | 78.7% | 80.5% | 2.82% (active) | 56.5% | 95.5% | 85.7% | 45.6% | 66.7% | 87.3% | 90.7% | 84% | 58.1% | 88.4% | 93.5% | 72% | 94.6% | – |
| COc1ccc(Cl)cc1Nc1nc(C(F)(F)F)ccc1C(=O)N/N=C/c1ccc(Cl)cc1 | 64.1% | 52.1% | 44.8% | 26.9% | 25.7% | 31.6% | 18% | – | 28.6% | 30.5% | 37.2% | 18.5% | 34% | 43.3% | 57.3% | 13.6% | – | – | – |
| CC1OC2CC(=O)OC2C2=C1C(=O)c1c(O)c3c(c(O)c1C2=O)C1CC(O)C3(O)C(C)O1 (stereo not drawn) | -34.2% (active) | -69% (active) | -49.5% (active) | 2.35% (active) | -13% (active) | -66.4% (active) | -73.5% (active) | -94.9% (active) | 6.27% (active) | -16.3% (active) | 1.92% (active) | 3.26% (active) | -84.2% (active) | -58.4% (active) | -76.7% (active) | -12.3% (active) | – | -91.1% (active) | – |
| Clc1ccc(Cc2ccncc2)cc1 | 105% | 109% | 107% | 113% | 85.6% | 82% | – | 114% | 111% | 99.5% | 96.2% | 112% | – | 104% | 109% | 97.3% | – | 110% | 106 |
| O=C1OC(C(Cl)(Cl)Cl)OC1C(Cl)(Cl)Cl (stereo not drawn) | 102% | 110% | 121% | 108% | 105% | 96.4% | – | 101% | 91.3% | 103% | 103% | 98% | 115% | 92.5% | 99% | 114% | – | 116% | 95.6 |
| O=C1/C=C/[C@@H](O)[C@@H]2C[C@@H](O)C[C@H]2/C=C/CCC[C@H](CCc2ccc(NC(=S)Nc3ccc4c(c3)C(=O)OC43c4ccc(O)cc4Oc4cc(O)ccc43)cc2)O1 | 4.65% (active) | 17.4% | 25% | 15.4% | -4.85% (active) | -31% (active) | – | 17.4% | 13.5% | -88.7% (active) | 12.8% | 22.2% | 29.4% | 0.525% (active) | 10.9% | – | -1.26% (active) | -30.2% (active) | 17.3 |
| COc1cc(C(=O)/C=C/c2c[nH]c3ccccc23)cc(OC)c1OC | 16.1% | 55.6% | 41.1% | 8.04% (active) | 39.2% | -27% (active) | -65.1% (active) | 5.54% (active) | 11.3% | 13% | 20.3% | 16.9% | -1.84% (active) | – | 8.91% (active) | 12.2% | 52.5% | 43% | – |
| O=C(CN1CCN(C(=O)c2ccccc2)CC1)Nc1ccccc1SCc1ccccc1 | 79% | 81.5% | 89.6% | 96.8% | 71.4% | 50.9% | – | 101% | 66% | 68.7% | 90.9% | 86.9% | 89.1% | – | 79.4% | 79.3% | 86.1% | 111% | 83.4 |
